PubChem BioAssay (Tox21)
Inconclusive results are not listed. Active and inactive are the calls of the source. Unless noted, calls come from the whole dose curve.

How the values were obtained:
[1] = Nuclear factor erythroid 2-related factor 2/antioxidant responsive element (Nrf2/ARE) small molecule agonists: qHTS cell viability counter screen in human keratinocytes (AID 1919968; active = well fitted cell-killing curve with a large enough effect in the repeat runs; note: nearly all actives have a fitted effect of over 55% in size; note: potency is the fitted concentration of half-maximal effect)
Summary of the method: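 Stably transfected HaCaT (KeratinoSens), 1,500/well. Test agents in DMSO were applied for 23 h, 37 C/5% CO2. CellTiter-Fluor was incubated 1 h before the fluorescence read.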

[2] = Nuclear factor erythroid 2-related factor 2/antioxidant responsive element (Nrf2/ARE) small molecule agonists: luciferase reporter gene qHTS assay in human keratinocytes (AID 1919969); note: nearly all actives have a fitted effect of over 35% in size; note: potency is the fitted concentration of half-maximal effect
[3] = target: Gonadotropin-releasing hormone receptor (Homo sapiens) (UniProt P30968); experiment: Human gonadotropin-releasing hormone receptor (GnRHR) small molecule agonists, calcium flux assay in GnRHR-HEK293 cells (AID 1920063); note: nearly all actives have a fitted effect of over 35% in size
Summary of the method: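 Stable human GnRHR HEK293 line. 18 h plating, then calcium dye for 1 h at 37 C. Agonist-mode compound addition from DMSO stocks; fluorescence monitored 3 min.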

[4] = G protein-coupled receptor (GPCR) small molecule agonists, calcium flux assay: HEK293 wild type cell line counter screen (AID 1920065)
Summary of the method: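 Following 18 h incubation at 37 C/5% CO2, plates got calcium dye for 1 h; compounds, ATP or DMSO were then pinned in and fluorescence followed kinetically (480/540 nm).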

[5] = p53 small molecule agonists, cell-based qHTS assay with human liver microsomes (AID 1963577);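 note: p53 response element beta-lactamase reporter cells with liver microsomes plus NADPH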
Summary of the method: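 Steps: plate p53RE-bla cells, incubate 5 h at 37 C; add compound in DMSO; add microsomes (0.5 mg/mL final) and NADPH (0.5 mg/mL final); incubate 16 h at 37 C; add LiveBLAzer, 2 h RT; read fluorescence.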

[6] = p53 small molecule agonists, cell-based qHTS assay with rat liver microsomes (AID 1963578)
Summary of the method: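 Metabolic activation is supplied by rat liver microsomes with NADPH (each 0.5 mg/mL final). p53RE-bla cells incubate with compound 16 h at 37 C; reporter activity is measured by LiveBLAzer fluorescence.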

[7] = p53 small molecule agonists, cell-based qHTS assay with human liver microsomes: qHTS cell viability counter screen (AID 1963579); note: nearly all actives have a fitted effect of over 45% in size
Summary of the method: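 After the 460/530 nm beta-lactamase read, CellTiter-Glo was added to the same wells and luminescence measured after 30 min at room temperature, giving viability of p53RE-bla cells treated 16 h with compounds plus microsomes and NADPH.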

[8] = p53 small molecule agonists, cell-based qHTS assay: qHTS cell viability counter screen (AID 1963581); note: nearly all actives have a fitted effect of over 45% in size
Summary of the method: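 qHTS counter screen: 16 h compound exposure at 37 C of p53RE-bla HCT-116 cells (4,000 per well, seeded 5 h prior), cell viability by ATP luminescence.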

[9] = p53 small molecule agonists, cell-based qHTS assay (AID 1963582; active = well fitted activation curve with a large enough effect in the signal ratio in the repeat runs, not every such curve was filed as active; the % refers to the signal ratio)
Summary of the method: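 Measured: fluorescence from cleaved LiveBLAzer substrate. System: p53RE-bla cells, 16 h compound treatment at 37 C, 2 h substrate step at room temperature.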

[10] = target: Muscarinic acetylcholine receptor M1 (Homo sapiens) (UniProt P11229); experiment: Cholinergic receptor muscarinic 1 (CHRM1) small molecule agonists, cell-based qHTS assay (AID 1963589); note: nearly all actives have a fitted effect of over 35% in size
Summary of the method: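 Kinetic fluorescence (1 s intervals) of calcium-sensitive dye in human M1 CHO cells after compound addition; cells pre-incubated 18 h at 37 C/5% CO2 and dye-loaded 1 h.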

[11] = cAMP Responsive Elements (CRE) small molecule agonists, cell-based qHTS assay (AID 1963590)
Summary of the method: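 Test agents in DMSO were incubated 3 h at 37 C/5% CO2 with CRE-bla HEK 293T cells seeded 18 h earlier; LiveBLAzer B/G FRET substrate was added and read after 2 h at room temperature.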

[12] = cAMP Responsive Elements (CRE) small molecule antagonists, cell-based qHTS assay (AID 1963591; active = well fitted inhibition curve with a large enough effect in the signal ratio in the repeat runs, not every such curve was filed as active; the % refers to the signal ratio)
Summary of the method: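 Reporter line CRE-bla HEK 293T in dialyzed-FBS DMEM; cells preincubated 18 h, treated 3 h with compound plus NKH477 (0.25 uM final); LiveBLAzer FRET, 2 h RT.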

[13] = target: Beta-2 adrenergic receptor (Homo sapiens) (UniProt P07550); experiment: Adrenergic beta2 receptor (ADRB2) small molecule antagonists, cell-based qHTS assay (AID 1963592); note: series mostly up to about 92 µM; nearly all actives have a fitted effect of over 50% in size
Summary of the method: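 Assay format: CHO-ADRB2 cells, 18-20hr seeding at 37C/5% CO2, then compound plus 1nM isoproterenol agonist mix for 0.5hr RT. Homogeneous time-resolved fluorescence cAMP detection after 1hr, expressed as 665/615 nm ratio.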

[14] = target: D(2) dopamine receptor (Homo sapiens) (UniProt P14416); experiment: Dopamine D2 receptor (DRD2) small molecule agonists, cell-based qHTS assay (AID 1963594); note: nearly all actives have a fitted effect of over 35% in size
Summary of the method: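 cAMP accumulation in DRD2-HEK293 cells measured by HTRF after 1 h detection; compounds added 10 min before NKH477 (200nM […]) forskolin-analogue stimulation, 30 min at room temperature, with Ro20-1724 present at 0.1 mM final.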

[15] = target: D(2) dopamine receptor (Homo sapiens) (UniProt P14416); experiment: Dopamine D2 receptor (DRD2) small molecule antagonists, cell-based qHTS assay (AID 1963595; active = well fitted inhibition curve with a large enough effect in the signal ratio in the repeat runs, with a control signal flat; the % refers to the signal ratio; note: potency is the fitted concentration of half-maximal effect)
Summary of the method: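 In this cell-based antagonist screen, compounds act for 10 min at room temperature before a 30 min challenge with 12 nM quinpirole and 200 nM NKH477. cAMP is quantified by HTRF competition in DRD2-HEK293 cells containing 0.1 mM Ro20-1724.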

[16] = p53 small molecule agonists, cell-based qHTS assay with rat liver microsomes: qHTS cell viability counter screen (AID 1963580); note: nearly all actives have a fitted effect of over 45% in size
Summary of the method: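 Rat liver microsome (0.5 mg/mL final) and NADPH (0.5 mg/mL final) co-incubation with compounds for 16 h at 37 C on HCT-116 p53RE-bla cells; cytotoxicity taken from intracellular ATP luminescence.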

[17] = target: 5-hydroxytryptamine receptor 2A (Homo sapiens) (UniProt P28223); experiment: 5-hydroxytryptamine receptor 2A (HTR2A) small molecule antagonists, cell-based qHTS assay (AID 1963586); note: nearly all actives have a fitted effect of over 45% in size
Summary of the method: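 CHO cells stably expressing human HTR2A were plated for 18 h at 37 C, then loaded with calcium dye for 1 h. Compounds were preincubated 5 min at room temperature before DOI (4 nM solution) was added. Kinetic fluorescence was read for 3 min.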

[18] = target: 5-hydroxytryptamine receptor 2A (Homo sapiens) (UniProt P28223); experiment: 5-hydroxytryptamine receptor 2A (HTR2A) small molecule agonists, cell-based qHTS assay (AID 1963587); note: nearly all actives have a fitted effect of over 30% in size
Summary of the method: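 Kinetic calcium-flux fluorescence (2 min, 1 sec intervals) after compound addition in agonist mode. HTR2A-CHO cells were cultured 18 h, then dye-loaded 1 h at 37 C.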

[19] = target: Muscarinic acetylcholine receptor M1 (Homo sapiens) (UniProt P11229); experiment: Cholinergic receptor muscarinic 1 (CHRM1) small molecule antagonists, cell-based qHTS assay (AID 1963588); note: nearly all actives have a fitted effect of over 40% in size
Summary of the method: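 Compounds were tested at 15 concentrations in three independent runs. Dye-loaded CHRM1-CHO cells were exposed 5 min at room temperature before stimulation by acetylcholine added at 50nM. Intracellular calcium was read kinetically on FDSS for 3 min.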

Measured: Potency

D(2) dopamine receptor (Homo sapiens), sequence (P14416 whole entry, looked up): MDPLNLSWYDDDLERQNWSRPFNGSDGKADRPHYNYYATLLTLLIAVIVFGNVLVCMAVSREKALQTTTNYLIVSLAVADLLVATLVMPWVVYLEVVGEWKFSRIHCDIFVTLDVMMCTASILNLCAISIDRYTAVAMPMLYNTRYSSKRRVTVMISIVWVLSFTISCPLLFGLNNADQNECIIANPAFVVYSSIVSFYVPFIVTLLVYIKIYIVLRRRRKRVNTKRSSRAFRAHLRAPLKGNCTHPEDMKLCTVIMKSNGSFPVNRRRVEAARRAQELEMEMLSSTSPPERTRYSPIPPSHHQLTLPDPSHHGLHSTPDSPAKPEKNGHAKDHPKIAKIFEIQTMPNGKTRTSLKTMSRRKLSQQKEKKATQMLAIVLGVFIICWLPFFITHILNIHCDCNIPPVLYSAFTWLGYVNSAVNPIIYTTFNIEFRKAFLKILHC
Gonadotropin-releasing hormone receptor (Homo sapiens), sequence (P30968 whole entry, looked up): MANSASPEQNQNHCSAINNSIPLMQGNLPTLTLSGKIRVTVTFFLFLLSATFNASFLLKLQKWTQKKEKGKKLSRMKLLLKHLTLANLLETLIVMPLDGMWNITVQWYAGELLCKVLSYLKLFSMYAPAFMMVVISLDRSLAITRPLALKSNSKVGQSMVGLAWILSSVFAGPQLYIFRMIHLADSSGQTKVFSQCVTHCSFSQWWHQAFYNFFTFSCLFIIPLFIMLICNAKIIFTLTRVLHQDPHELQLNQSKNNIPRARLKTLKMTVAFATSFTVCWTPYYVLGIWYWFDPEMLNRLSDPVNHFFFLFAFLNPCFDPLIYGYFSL
5-hydroxytryptamine receptor 2A (Homo sapiens), sequence (P28223 whole entry, looked up): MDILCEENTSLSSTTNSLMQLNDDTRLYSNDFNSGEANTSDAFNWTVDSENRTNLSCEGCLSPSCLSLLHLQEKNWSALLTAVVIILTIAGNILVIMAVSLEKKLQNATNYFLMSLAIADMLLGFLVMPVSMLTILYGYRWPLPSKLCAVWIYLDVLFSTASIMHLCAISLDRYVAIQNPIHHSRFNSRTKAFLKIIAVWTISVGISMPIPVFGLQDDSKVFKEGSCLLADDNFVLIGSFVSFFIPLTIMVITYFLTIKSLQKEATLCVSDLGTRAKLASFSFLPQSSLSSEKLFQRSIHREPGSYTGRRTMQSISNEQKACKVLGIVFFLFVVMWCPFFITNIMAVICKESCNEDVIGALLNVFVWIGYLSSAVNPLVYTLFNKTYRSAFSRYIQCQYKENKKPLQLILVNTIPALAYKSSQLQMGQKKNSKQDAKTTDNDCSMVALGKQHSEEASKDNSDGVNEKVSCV
Beta-2 adrenergic receptor (Homo sapiens), sequence (P07550 whole entry, looked up): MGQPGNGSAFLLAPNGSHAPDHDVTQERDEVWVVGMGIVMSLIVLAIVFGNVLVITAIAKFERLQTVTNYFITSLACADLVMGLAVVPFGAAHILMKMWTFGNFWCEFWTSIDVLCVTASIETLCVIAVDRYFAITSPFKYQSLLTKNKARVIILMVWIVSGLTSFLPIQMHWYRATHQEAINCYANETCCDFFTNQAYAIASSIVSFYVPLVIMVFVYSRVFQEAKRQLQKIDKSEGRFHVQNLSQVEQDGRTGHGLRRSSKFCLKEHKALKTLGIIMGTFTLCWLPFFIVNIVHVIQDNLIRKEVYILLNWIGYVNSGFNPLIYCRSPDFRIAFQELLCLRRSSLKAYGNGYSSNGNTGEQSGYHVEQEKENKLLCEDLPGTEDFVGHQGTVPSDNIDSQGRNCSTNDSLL
Muscarinic acetylcholine receptor M1 (Homo sapiens), sequence (P11229 whole entry, looked up): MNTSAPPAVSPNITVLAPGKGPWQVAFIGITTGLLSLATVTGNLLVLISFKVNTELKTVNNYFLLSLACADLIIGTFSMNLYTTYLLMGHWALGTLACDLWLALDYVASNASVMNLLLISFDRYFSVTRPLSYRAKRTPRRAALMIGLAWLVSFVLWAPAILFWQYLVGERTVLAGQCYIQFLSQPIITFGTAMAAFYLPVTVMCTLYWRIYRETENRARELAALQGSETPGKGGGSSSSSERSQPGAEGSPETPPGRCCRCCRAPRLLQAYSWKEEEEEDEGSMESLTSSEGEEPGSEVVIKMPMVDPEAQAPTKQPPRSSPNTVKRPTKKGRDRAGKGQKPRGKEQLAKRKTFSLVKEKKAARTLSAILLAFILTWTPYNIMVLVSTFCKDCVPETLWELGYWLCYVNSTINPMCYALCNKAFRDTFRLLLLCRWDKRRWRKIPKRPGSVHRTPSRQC

CC1=CC(=O)CC(C)(C)C1=O
not listed: [16] | [17] | [18] | [19]
inactive: all other assays above

Cc1c(C)c([N+](=O)[O-])c(C(C)(C)C)c([N+](=O)[O-])c1C
not listed: [9] | [13]
inactive: all other assays above

Cn1c(=O)c2c(ncn2CC(O)CO)n(C)c1=O (stereo not drawn)
not listed: [8] | [10] | [17] | [18] | [19]
inactive: all other assays above

CCc1cc(S(=O)(=O)O)c2cc(C(C)C)cccc1-2
not listed: [16] | [19]
inactive: all other assays above

CCc1nnc(NS(=O)(=O)c2ccc(N)cc2)s1
not listed: [7]
inactive: all other assays above

C=C(C)C(=O)OCC1CCCO1 (stereo not drawn)
not listed: [7] | [10]
inactive: all other assays above

CCCCC(CC)(CO)CO
not listed: [7] | [14]
inactive: all other assays above

CNS(=O)(=O)Cc1ccc2[nH]cc(CCN(C)C)c2c1
not listed: [9] | [10] | [17] | [18] | [19]
inactive: all other assays above

CCO
not listed: [10] | [16] | [17] | [18] | [19]
inactive: all other assays above

N#CCC(=O)NN
not listed: [9] | [17] | [19]
inactive: all other assays above

NC(=O)COCCN1CCN(C(c2ccccc2)c2ccc(Cl)cc2)CC1 (stereo not drawn)
not listed: [8] | [9] | [12] | [14]
inactive: all other assays above

CCCCCCCCOS(=O)(=O)O
not listed: [8] | [15]
inactive: all other assays above

Cc1cccc(C)c1OCC(=O)N[C@@H](Cc1ccccc1)[C@@H](O)C[C@H](Cc1ccccc1)NC(=O)[C@H](C(C)C)N1CCCNC1=O
not listed: [9] | [11] | [12] | [17] | [18]
inactive: all other assays above

O=C1CC2(CCCC2)CC(=O)N1CCNCC1COc2ccccc2O1 (stereo not drawn)
active: [15] 0.75 µM
inactive: [1] | [2] | [3] | [4] | [5] | [6] | [7] | [19] | [10] | [13]

CN1CCN(Cc2cc(-c3ccc4[nH]c(=O)oc4c3)co2)[C@@H](c2ccc(F)cc2)C1
inactive: [3] | [4] | [5] | [6] | [7] | [16] | [17] | [10] | [13]
active: [1] 26.3 µM | [2] 13.2 µM

Cc1cc(C)n(CO)n1
not listed: [7] | [8] | [18]
inactive: all other assays above

O=C(CCCN1CCN(c2ccccn2)CC1)c1ccc(F)cc1
not listed: [6] | [14] | [15] | [17]
inactive: all other assays above
